Among all 69,000 compounds or so, about 420 (0.61%) showed an effect of 50% or more. The sample as a whole holds a higher share of strong results than the screen did.

This is an account of results in ChEMBL document CHEMBL3988442, “University of Dundee, Small-Polar-MMV Screening Library” (2021).

This test addresses T1, Histidine--tRNA ligase (Leishmania infantum) (UniProt A4I591).
T1 sequence (whole entry): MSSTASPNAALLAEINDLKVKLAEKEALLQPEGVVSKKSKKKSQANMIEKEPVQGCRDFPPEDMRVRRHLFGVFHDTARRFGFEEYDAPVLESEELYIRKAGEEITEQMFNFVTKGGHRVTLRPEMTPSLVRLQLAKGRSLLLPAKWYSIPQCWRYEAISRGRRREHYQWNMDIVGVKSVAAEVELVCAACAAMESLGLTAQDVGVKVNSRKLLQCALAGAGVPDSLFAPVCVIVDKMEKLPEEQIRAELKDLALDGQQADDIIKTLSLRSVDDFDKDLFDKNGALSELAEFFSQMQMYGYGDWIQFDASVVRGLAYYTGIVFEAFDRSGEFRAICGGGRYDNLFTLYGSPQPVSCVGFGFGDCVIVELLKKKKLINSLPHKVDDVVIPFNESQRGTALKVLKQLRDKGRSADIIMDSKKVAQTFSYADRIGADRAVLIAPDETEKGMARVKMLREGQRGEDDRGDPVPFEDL
The test is described as follows: Leishmania infantum Histidine tRNA synthetase (LdHisRS). Further details: scale not given: in the data most compounds retested in dose-response had high values. It counts as functional. The following applies: 30 µM.
As for `CN(C)c1nccc(N2CCO[C@H]3CN(Cc4nccn4C)C[C@H]32)n1`, the Percent Effect worked out at 3.19%.

`COc1ccccc1N1CCC(CNCc2cccc(O)c2)C1` (stereo not drawn): the Percent Effect worked out at 21.4%.

With `CS(=O)(=O)N[C@H]1COC[C@@H]2CN(Cc3ccco3)C[C@@H]21`, the Percent Effect is -1.39%.

`COCCOc1ccccc1C(=O)N1CCCCC1c1nccs1` (stereo not drawn): the Percent Effect amounted to 50%.

Consider `COc1cccc(CN(C)C(=O)CN2CC(n3nc(C)cc3C)C2)c1`, for which the Percent Effect came out at 62.9%.

With `Cc1noc(C)c1C(=O)N1C[C@@H]2CCCO[C@@H]2[C@H](N(C)C)C1`, the Percent Effect was 7.96%.

Regarding `COc1ncccc1CN1C[C@@H]2COC[C@]2(COc2ccccn2)C1`, the Percent Effect amounted to 7.69%.

For the compound `Cn1cc(NC(=O)Nc2ccccn2)cc(Cl)c1=O`, the Percent Effect is 121%.

`CN(C)C(=O)N1C[C@@H]2CCCO[C@@H]2[C@H](N(C)Cc2ccco2)C1`: the Percent Effect was 11.4%.

As to `Cc1nnc(NCCc2coc(-c3ccc(F)cc3)n2)c(C#N)c1C`, the Percent Effect was 48.6%.

Regarding `Cn1cc(C(=O)N2CC[C@@H]3[C@@H]2CCN3c2ccccn2)cn1`, the Percent Effect stood at 16%.

In the case of `COc1ccccc1N1CCN(c2nc(N)nc3[nH]cnc23)CC1`, the Percent Effect was found to be 21.7%.

Consider `COc1cc(N2C[C@@H]3COC[C@]3(COCc3ccccn3)C2)ncn1`, for which the Percent Effect worked out at 13.8%.

Turning to `Cc1nc(CO[C@H]2CN(C(=O)c3cccn3C)[C@@H]3COC[C@H]23)cs1`, the Percent Effect was determined as -6%.

For `Cc1noc([C@@H]2C[C@H]3CN(CC4CCOCC4)C[C@H]3O2)n1`, the Percent Effect worked out at 10.5%.

As to `O=C(c1cc(-c2ccco2)nc2c(Cl)cccc12)N1CCS(=O)(=O)CC1`, the Percent Effect was 15%.

Take `CC(=O)N1CCCC1c1cccc(Cc2ccccc2F)n1` (stereo not drawn): the Percent Effect is 0%.

Regarding `CS(=O)(=O)N1CCC2(CC1)CN(CCn1cccn1)C(=O)CO2`, the Percent Effect worked out at 65.8%.

Take `O=C1CC(c2ccco2)c2sc(C(=O)O)c(-c3ccccc3)c2N1` (stereo not drawn): the Percent Effect was determined as 91.4%.

`c1ccc(O[C@H]2C[C@@H]3CN(Cc4cnccn4)C[C@@H]3C2)cc1`: the Percent Effect amounted to 15.9%.

In the case of `COc1ccc(CN2C[C@H]3CN(Cc4ccncc4)C(=O)[C@H]3C2)cc1`, the Percent Effect is 21.4%.

As for `CN1CCN(S(=O)(=O)c2ccc(Sc3nccn3C)nc2)CC1`, the Percent Effect was determined as -3.37%.

With `O=C(c1ccco1)N1C[C@H]2CCCN(Cc3ccoc3)[C@H]2C1`, the Percent Effect turned out to be 16.4%.

As to `Cc1nc(CN2CCc3nc(N4CCCC4)nc(NC(C)C)c3C2)cs1`, the Percent Effect was 92.3%.

In the case of `CCCS(=O)(=O)N1C[C@@H](Oc2ncccc2F)[C@H]2OCCC[C@H]21`, the Percent Effect is 8.22%.

As for `CC(C)c1nc(CC(=O)Nc2nc(CN3CCCCCC3)cs2)cs1`, the Percent Effect was found to be 53.3%.

For `Fc1ccc(OCc2noc(CN3CCc4cncnc4C3)n2)cc1`, the Percent Effect turned out to be 61.6%.

With `CN1[C@@H](C(=O)NCC2CC2)C[C@@H]2CN(Cc3ccsc3)C[C@@H]21`, the Percent Effect is 11.9%.

Take `Cc1nc(-c2ccc(CC(=O)N3CCNC(=O)C3)cc2)cs1`: the Percent Effect is -9.09%.

As for `COc1cccc(-c2n[nH]c3c2CN(C(=O)c2cccc(=O)[nH]2)CC3)c1`, the Percent Effect amounted to 65.6%.

Turning to `CCCS(=O)(=O)N1C[C@H](N(C)Cc2ccco2)[C@@H]2OCCC[C@@H]21`, the Percent Effect came to 9%.

`COCCN1CC[C@@H]2O[C@@H](COCC(=O)N3CCCC3)CC[C@@H]21`: the Percent Effect is 17.1%.

Regarding `CN(C)CCN1CCCC12CCN(C(=O)c1cccn1C)CC2`, the Percent Effect came out at 5.88%.

Regarding `OC1CCN(Cc2c(-c3ccco3)[nH]c3ncccc23)CC1`, the Percent Effect came to 30.4%.

As to `c1cc(-c2ccc3c(c2)CCC32CCN(c3nncs3)CC2)co1`, the Percent Effect stood at 75.8%.

Consider `COc1ccc(NC(=O)N2CCCC2c2ccncc2)cn1` (stereo not drawn), for which the Percent Effect was 13.2%.

`CN1CCN(Cc2c(-c3ccco3)[nH]c3ncccc23)CC1`: the Percent Effect worked out at 18.8%.

As for `NCc1ccnc(Oc2ccc(F)cc2)c1`, the Percent Effect stood at 30.1%.

As to `Cc1nccc(-c2cccc(NCC(=O)N3CCNC(=O)C3)c2)n1`, the Percent Effect amounted to 14.9%.

On to `O=C(N[C@@H]1CN(Cc2ccc3c(c2)OCO3)[C@@H]2CCCO[C@@H]21)C1CC1`, for which the Percent Effect came to 7.55%.

For `CC(C)(C)C(=O)N1CC[C@H]2NC(=O)N(c3ccc(F)cc3)C(=O)[C@H]21`, the Percent Effect is 19.4%.

Take `COc1cc2c(nn1)CCN(Cc1noc(-c3ccccc3)n1)C2`: the Percent Effect turned out to be 24%.

In the case of `Cc1occc1C(=O)N1C[C@@H](OCc2cccnc2)[C@H]2OCCC[C@@H]21`, the Percent Effect is 28.2%.

On to `CC(C)CC(=O)N1CC[C@H]2N(C)CC[C@@]2(C(=O)Nc2ccccc2)CC1`, for which the Percent Effect came out at 15.4%.

As for `COC(=O)c1ccc(OC)c(CN2CCN(CC(C)C)C(=O)C2C)c1` (stereo not drawn), the Percent Effect was 10.8%.

With `c1cncc(N2CCCC3(CCN(CCN4CCCC4)CC3)C2)c1`, the Percent Effect was found to be 15.3%.

Regarding `CCCc1ccc(S(=O)(=O)Nc2ccc(=O)n(C)c2)cc1`, the Percent Effect came to 29.1%.

On to `Cn1ncc2c1NC(=O)CC2c1ccccc1Cl` (stereo not drawn), for which the Percent Effect was 14.3%.

Take `CSc1ccc(C(CN)N2CCc3sccc3C2)cc1` (stereo not drawn): the Percent Effect was 71.4%.

In the case of `O=C(Cn1c(-c2ccco2)cc2cccnc21)N1CCCC1`, the Percent Effect stood at 76.5%.

With `CN(Cc1cccs1)C(=O)c1ccc(=O)n(C)c1`, the Percent Effect was found to be 11.3%.

In the case of `Cc1nnsc1C(=O)N1CC[C@H](c2ccccc2)[C@@H]2[C@H]1CCCCN2C`, the Percent Effect amounted to 7.29%.

For `Cc1cc(NC(=O)CCc2ccsc2)n(C)n1`, the Percent Effect is 18.3%.

Consider `NC(=O)c1ccc(N2CCCCC2)c(NC(=O)c2ccc(Br)cc2)c1`, for which the Percent Effect is 20.4%.

In the case of `Cc1ccc(S(=O)(=O)Nc2ccc(=O)n(C)c2)c(Br)c1`, the Percent Effect was 32.7%.

Take `O=C(CC1CC1)N[C@@H]1CN(C(=O)c2ccsc2)C[C@@H]2CCCO[C@@H]21`: the Percent Effect turned out to be 0.901%.

As to `CN(C)S(=O)(=O)N1CC[C@]2(O)CCN(CCc3cccc(F)c3)C[C@@H]2C1`, the Percent Effect turned out to be 43.4%.

Consider `OCCN1CCC2(CCc3cc(-c4ccoc4)ccc32)CC1`, for which the Percent Effect stood at 24%.

On to `Clc1cc(NCc2nccs2)nc2[nH]ccc12`, for which the Percent Effect is 22.9%.

Take `FC1(F)CCN(c2ccccc2)CC12CCN(c1ncccn1)C2` (stereo not drawn): the Percent Effect is 21.4%.

In the case of `Cn1nc2c(cc1=O)CN(CC(=O)Nc1ccc(Cl)cn1)CC2`, the Percent Effect is 103%.

Take `Cc1nonc1CN(C)c1nc(-c2cccnc2)nc2c1CCNC2`: the Percent Effect was 67.5%.

As to `O=C(O)CNc1cc(-c2nccnc2N2CCCC2)c2cc[nH]c2n1`, the Percent Effect amounted to 20.2%.

Turning to `Cc1n[nH]c(SCC(=O)N2C[C@H]3CC[C@@H]2CN(c2ncccn2)C3)n1`, the Percent Effect was 9.38%.

Turning to `CC(C)OCCN1CCc2cncnc2C1`, the Percent Effect came to 37.1%.

Consider `c1csc(N2CCCN(c3ncnc4sccc34)CC2)n1`, for which the Percent Effect was 22.4%.

Turning to `N#Cc1cccc(CN2C[C@@H](NC(=O)C3CC3)[C@H]3OCCC[C@H]32)c1`, the Percent Effect amounted to -2.75%.

Consider `Cc1ccccc1-c1noc(CN2CCc3cncnc3C2)n1`, for which the Percent Effect is -42.2%.

As to `O=C1CC2(CCN(Cc3ccc4cccc(O)c4n3)CC2)CN1`, the Percent Effect is 63.2%.

As to `Cc1ccc(N2CC3(CCN(c4nccs4)C3)C2)nn1`, the Percent Effect is 9.52%.

`CCN(CC1CCOCC1)C(=O)Cn1cccc(C(F)(F)F)c1=O`: the Percent Effect was 13.2%.

In the case of `Cc1csc(N2CCN(C(=O)Cc3ccc(C)s3)CC2)n1`, the Percent Effect was determined as 35.7%.

On to `Cn1cc(NC(=O)N2CCC(OCc3ccccc3)CC2)ccc1=O`, for which the Percent Effect was determined as 103%.
